Assay results as given in the supplement of paper PMC10849652.
Of roughly 7,900 targets only a part is listed; those with a hit were picked by preference. About 0.6% of all pairs of compound and target were hits.

What was measured:
Test in all cases: log2 fold change, soluble protein after heating vs DMSO (PISA); higher = thermal stabilisation; K562 cells, 10 uM, 30 min; active = over 0.2 and 3.5 SD of the protein, either way, in both replicates (recomputed)
[1] = compound: C1=CC=C(C=C1)[C@H](COC2=CC3=C(C=C2)NC(=O)N3)NC(=O)C4=CC=CN(C4=O)CC5=CC(=C(C=C5)F)F
In short: (§1)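 Soluble protein was defined as the supernatant after 21,000xg for 90 min. It came from K562 cells at 2×10^6 cells/mL given 10 μM compound for 30 min, heated in aliquots for 3 min across 48°C-58°C, pooled, and extracted in PBS with 0.5% NP-40 at 4°C, and was quantified by TMTpro 16plex LC-MS/MS with equalised channel sums. Thermal stability against control samples, from duplicates, is reported as log2 fold change.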

[2] = compound: CC1=C(SC2=C1C(=N[C@H](C3=NN=C(N32)C)CC(=O)N)C4=CC=C(C=C4)Cl)C
In short: as §1

[3] = compound: Cc1sc2c(c1C)C(c1ccc(Cl)cc1)=N[C@@H](CC(=O)OC(C)(C)C)c1nnc(C)n1-2
In short: as §1

[4] = compound: c1ccc([C@@H]2C[C@H]2NC2CCNCC2)cc1
In short: as §1

[5] = compound: CC1=C2C(=CC=C1)N=C(N(C2=O)C3=CC=CC=C3C)CN4C=NC5=C(N=CN=C54)N
In short: as §1

Measured: log2 fold change

TMEM179B (UniProt Q7Z7N9)
Sequence of UniProt Q7Z7N9 (Q7Z7N9 whole entry, looked up): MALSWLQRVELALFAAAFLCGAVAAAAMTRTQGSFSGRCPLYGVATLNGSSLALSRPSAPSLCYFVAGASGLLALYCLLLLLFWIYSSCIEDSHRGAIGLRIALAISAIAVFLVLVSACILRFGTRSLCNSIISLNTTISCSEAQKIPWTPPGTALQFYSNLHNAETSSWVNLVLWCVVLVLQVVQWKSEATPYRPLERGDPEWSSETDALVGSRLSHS
inactive: [1] -0.065 | [2] 0.081 | [3] 0.005 | [4] -0.024

USP24 (UniProt Q9UPU5)
Sequence of UniProt Q9UPU5 (Q9UPU5 whole entry, looked up): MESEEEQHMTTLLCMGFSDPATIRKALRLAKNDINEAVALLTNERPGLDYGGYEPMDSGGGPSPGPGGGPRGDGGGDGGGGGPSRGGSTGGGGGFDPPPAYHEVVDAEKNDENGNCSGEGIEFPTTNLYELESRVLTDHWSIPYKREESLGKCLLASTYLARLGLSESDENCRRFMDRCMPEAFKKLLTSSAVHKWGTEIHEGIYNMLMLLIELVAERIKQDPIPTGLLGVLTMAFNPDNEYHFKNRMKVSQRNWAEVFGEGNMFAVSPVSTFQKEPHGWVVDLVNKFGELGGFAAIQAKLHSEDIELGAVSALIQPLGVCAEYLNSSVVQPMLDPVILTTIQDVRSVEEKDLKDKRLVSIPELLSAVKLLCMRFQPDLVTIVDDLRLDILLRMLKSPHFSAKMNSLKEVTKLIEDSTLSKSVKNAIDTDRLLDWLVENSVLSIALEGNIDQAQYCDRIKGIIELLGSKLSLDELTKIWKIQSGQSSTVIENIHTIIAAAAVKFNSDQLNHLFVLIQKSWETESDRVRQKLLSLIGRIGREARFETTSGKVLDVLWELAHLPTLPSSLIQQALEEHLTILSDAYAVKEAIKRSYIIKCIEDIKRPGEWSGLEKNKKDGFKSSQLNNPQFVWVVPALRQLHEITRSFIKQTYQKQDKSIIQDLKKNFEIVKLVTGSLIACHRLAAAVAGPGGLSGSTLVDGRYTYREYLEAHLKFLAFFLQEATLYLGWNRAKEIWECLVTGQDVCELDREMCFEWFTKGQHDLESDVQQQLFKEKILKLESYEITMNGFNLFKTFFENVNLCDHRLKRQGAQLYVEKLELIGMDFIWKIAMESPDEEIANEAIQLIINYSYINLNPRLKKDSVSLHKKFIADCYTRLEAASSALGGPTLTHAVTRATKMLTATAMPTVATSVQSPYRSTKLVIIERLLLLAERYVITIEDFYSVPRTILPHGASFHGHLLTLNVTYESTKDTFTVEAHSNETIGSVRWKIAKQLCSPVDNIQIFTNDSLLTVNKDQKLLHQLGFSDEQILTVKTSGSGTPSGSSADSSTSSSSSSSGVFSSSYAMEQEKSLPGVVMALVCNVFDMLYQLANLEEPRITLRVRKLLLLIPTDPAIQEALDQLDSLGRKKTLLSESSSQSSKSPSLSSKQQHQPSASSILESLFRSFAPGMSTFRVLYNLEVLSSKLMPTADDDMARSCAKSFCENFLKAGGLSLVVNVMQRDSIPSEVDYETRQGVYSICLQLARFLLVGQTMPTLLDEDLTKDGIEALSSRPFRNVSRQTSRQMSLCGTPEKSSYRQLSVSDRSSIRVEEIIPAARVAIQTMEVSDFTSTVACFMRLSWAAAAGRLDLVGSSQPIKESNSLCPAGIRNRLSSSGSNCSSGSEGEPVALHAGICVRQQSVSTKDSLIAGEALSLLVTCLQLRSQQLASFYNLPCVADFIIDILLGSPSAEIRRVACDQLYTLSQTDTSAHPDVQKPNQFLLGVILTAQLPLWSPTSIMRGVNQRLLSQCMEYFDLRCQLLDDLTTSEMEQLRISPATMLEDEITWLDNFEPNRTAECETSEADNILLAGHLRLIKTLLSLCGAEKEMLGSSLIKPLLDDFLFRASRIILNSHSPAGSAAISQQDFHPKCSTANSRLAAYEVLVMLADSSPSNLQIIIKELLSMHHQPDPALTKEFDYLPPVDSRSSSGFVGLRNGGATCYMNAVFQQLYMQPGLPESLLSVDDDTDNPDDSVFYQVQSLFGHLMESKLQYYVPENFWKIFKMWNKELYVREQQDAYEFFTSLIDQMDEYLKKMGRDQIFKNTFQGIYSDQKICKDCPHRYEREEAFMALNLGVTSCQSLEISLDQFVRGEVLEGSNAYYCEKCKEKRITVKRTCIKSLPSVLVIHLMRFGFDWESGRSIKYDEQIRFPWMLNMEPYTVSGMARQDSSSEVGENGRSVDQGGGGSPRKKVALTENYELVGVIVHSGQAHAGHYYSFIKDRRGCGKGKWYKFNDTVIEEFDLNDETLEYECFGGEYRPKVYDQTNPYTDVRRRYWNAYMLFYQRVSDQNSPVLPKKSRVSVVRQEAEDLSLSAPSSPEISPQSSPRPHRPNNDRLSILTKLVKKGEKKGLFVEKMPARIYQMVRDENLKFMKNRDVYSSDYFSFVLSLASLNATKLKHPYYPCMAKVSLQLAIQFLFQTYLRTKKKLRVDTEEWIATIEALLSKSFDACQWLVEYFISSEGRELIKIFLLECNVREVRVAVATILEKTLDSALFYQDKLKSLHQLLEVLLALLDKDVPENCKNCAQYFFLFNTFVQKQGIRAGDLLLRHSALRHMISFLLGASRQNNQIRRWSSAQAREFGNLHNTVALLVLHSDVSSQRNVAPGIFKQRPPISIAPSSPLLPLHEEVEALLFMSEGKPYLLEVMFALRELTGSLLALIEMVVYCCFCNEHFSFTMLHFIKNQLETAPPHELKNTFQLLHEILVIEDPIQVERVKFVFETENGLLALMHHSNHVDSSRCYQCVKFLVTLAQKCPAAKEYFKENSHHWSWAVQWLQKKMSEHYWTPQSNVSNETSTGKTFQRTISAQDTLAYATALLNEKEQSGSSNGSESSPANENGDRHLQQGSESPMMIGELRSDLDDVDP
inactive: [1] 0.114 | [2] 0.02 | [5] 0.105 | [3] -0.198 | [4] -0.033

TMEM268 isoform 3 (UniProt Q5VZI3)
Sequence of UniProt Q5VZI3 (Q5VZI3 whole entry, looked up): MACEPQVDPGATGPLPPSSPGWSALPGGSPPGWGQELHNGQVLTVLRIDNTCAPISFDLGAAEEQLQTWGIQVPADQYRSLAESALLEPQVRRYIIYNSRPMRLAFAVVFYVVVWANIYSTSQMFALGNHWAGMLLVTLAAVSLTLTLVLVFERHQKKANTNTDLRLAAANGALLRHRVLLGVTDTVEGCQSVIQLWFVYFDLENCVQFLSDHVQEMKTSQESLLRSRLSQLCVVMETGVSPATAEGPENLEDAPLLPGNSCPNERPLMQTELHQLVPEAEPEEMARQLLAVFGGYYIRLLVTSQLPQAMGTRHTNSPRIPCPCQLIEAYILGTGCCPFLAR
inactive: [1] -0.008 | [2] 0 | [3] 0.151 | [4] 0.063

TTC4 (UniProt O95801)
Sequence of UniProt O95801 (O95801 whole entry, looked up): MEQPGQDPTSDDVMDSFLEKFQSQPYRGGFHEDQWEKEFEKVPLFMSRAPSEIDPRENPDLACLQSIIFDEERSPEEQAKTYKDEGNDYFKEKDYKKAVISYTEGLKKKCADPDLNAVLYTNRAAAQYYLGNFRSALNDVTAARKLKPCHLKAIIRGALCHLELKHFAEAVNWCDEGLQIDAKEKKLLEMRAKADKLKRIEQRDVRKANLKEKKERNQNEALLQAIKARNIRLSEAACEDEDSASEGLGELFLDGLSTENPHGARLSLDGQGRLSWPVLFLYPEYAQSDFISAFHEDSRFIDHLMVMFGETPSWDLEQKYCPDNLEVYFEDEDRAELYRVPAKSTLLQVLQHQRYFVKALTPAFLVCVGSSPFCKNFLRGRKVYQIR
inactive: [1] -0.089 | [2] -0.008 | [5] 0.099 | [3] 0.022 | [4] -0.029

XPNPEP1 isoform 3 (UniProt Q9NQW7)
Sequence of UniProt Q9NQW7 (Q9NQW7 whole entry, looked up): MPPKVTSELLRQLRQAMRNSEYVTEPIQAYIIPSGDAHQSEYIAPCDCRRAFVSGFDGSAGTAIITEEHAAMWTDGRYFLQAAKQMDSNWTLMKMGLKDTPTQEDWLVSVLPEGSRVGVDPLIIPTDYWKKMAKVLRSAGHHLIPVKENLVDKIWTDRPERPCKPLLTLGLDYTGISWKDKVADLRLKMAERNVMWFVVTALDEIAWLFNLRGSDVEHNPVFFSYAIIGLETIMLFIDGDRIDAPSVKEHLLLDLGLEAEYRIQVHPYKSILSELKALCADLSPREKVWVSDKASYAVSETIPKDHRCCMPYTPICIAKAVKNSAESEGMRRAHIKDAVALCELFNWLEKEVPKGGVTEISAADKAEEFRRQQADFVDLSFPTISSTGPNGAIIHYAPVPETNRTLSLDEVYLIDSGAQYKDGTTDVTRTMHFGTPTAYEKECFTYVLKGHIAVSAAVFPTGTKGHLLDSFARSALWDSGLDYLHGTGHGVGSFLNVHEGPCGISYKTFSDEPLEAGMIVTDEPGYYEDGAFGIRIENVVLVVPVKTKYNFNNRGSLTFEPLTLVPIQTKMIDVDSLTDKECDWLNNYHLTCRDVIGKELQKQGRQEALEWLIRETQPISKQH
inactive: [1] -0.017 | [2] 0.081 | [5] 0.021 | [3] 0.002 | [4] -0.029

WDR46, A0A0G2JJL1
inactive: [1] 0.129 | [5] -0.546 | [3] 0.303

VDAC1 (UniProt C9JI87)
inactive: [1] -0.132 | [2] -0.004 | [4] 0.137

TVP23C (UniProt Q96ET8)
Sequence of UniProt Q96ET8 (Q96ET8 whole entry, looked up): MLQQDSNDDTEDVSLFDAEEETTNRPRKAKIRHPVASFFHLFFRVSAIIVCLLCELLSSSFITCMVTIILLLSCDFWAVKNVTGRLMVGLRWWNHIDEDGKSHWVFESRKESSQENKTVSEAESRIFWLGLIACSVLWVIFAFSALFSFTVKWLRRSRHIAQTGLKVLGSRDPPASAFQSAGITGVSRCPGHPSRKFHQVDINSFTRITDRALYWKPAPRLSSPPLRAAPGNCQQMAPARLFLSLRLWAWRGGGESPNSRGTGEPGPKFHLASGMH
inactive: [2] 0.048 | [5] 0.041 | [3] 0.029 | [4] 0.086

TRIQK (UniProt Q629K1)
Sequence of UniProt Q629K1 (Q629K1 whole entry, looked up): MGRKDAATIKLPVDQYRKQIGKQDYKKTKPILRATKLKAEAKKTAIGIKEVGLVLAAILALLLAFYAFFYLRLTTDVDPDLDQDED
inactive: [1] 0.098 | [2] 0.028 | [3] -0.052 | [4] 0.048

TRIM5 (UniProt Q9C035)
Sequence of UniProt Q9C035 (Q9C035 whole entry, looked up): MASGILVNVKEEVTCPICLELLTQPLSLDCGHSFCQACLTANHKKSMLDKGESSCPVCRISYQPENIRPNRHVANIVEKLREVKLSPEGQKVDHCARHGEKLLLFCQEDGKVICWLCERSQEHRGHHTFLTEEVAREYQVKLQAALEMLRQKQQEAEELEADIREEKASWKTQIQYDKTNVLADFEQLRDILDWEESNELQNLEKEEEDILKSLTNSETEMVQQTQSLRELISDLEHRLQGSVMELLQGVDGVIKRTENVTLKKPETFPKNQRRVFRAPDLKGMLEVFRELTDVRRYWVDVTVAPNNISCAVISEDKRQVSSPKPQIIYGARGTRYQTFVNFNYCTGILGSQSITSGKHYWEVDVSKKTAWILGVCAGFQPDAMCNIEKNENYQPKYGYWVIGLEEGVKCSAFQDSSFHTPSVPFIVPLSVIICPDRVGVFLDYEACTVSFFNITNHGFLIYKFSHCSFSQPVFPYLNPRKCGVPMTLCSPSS
inactive: [2] 0.021 | [5] 0.023 | [3] 0.155 | [4] -0.004
